According to PubChem BioAssay (NCATS):
Inconclusive results are not listed. Unmarked numbers belong to inactive results. Calls come from the whole dose curve; as a rule, active = well fitted cell-killing curve with a large enough effect; inconclusive = small, poorly fitted or top-dose-only effect; inactive = flat fitted curve, though single readings scatter.

Experiment: qHTS of pediatric cancer cell lines to identify multiple opportunities for drug repurposing: Primary screen for RD cells (AID 1347104);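 note: plate controls were DMSO for no effect and bortezomib for full effect; nearly all actives have a fitted effect of over 55% in size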
Settings: RD rhabdomyosarcoma viability, CellTiter-Glo luminescence, 48 h; series mostly up to 46 µM; activity change, negative = cytotoxic: at the top concentration
From the text: Drug repurposing or repositioning has been offered as a strategy for drug development in oncology programs. This approach has special potential for childhood cancers and other rare or orphan diseases, where the expected return on new drug development has been a disincentive to pharmaceuticals. […] In this project we exploit the poly-pharmacology of drugs to discover new indications via phenotypic screening of a panel of 19 well-characterized cell lines derived from solid tumors seen in children and adolescents. The goal is to identify approved drugs with previously unrecognized anticancer properties that has the potential to reveal new mechanisms and biological processes involved in carcinogenesis or drug resistance. We employed a titration-based paradigm (quantitative high-throughput screening or qHTS), where all compounds were tested at multiple concentrations for their effect on cell viability. Concentration-response curves (CRCs) were derived directly from the primary screen, and both potency and efficacy values were used to identify compounds with robust bioactivity profiles. We screened the NIH Chemical Genomics Center (NCGC) Pharmaceutical Collection (NPC) and Mechanism Interrogation Plate (MIPE) small molecule collections of approved and investigational compounds against these cell lines; and measured metabolically active cells after 48 hours of compound treatment as a proxy for cell viability. […] Assay Submitter: Nathalia J. Martinez, National Center for Advancing Translational Sciences, National Institutes of Health, Rockville, MD, USA; email: natalia.martinez@nih.gov Shen, M et al. Quantitative high-throughput phenotypic screening of pediatric cancer cell lines identifies multiple opportunities for drug repurposing. Oncotarget 2017 Dec 19;9(4):4758-4772. PMID 29435139.
The cells were obtained from University of North Carolina (UNC), Pediatric Preclinical Testing Program (PPT), and Coriell Institute (CI). qHTS cell viability assay: Cells were assayed in growth media at a density of 500-1,000 cells/well. Five microliters of cells were dispensed into 1,536-well, white, solid-bottom, TC-treated plates (Greiner Bio One) using a multidrop dispenser and incubated at 37 degrees C, 5% CO2, under a humidified atmosphere for 5 hours. Twenty-three nanoliters of compounds and controls (neutral control DMSO or positive control bortezomib at final concentration of 2.3 µM) were subsequently transferred by Kalypsys pintool. For primary screens, the MIPE collection was tested at 11-point dilutions (final concentrations range from 0.78 nM to 46 µM) and the NPC collection at 8-point dilutions (final concentrations range from 0.59 nM to 46 µM). Compounds tested in follow-up screens were assayed at 11-point dilutions. Cells were incubated for 48 hours, followed by addition of 3 µL of CellTiter-Glo (Promega). After a 15 min incubation at room temperature, samples were analyzed for luminescence intensity using a ViewLux High-throughput CCD imager equipped with clear filters.

Point of comparison: `c1ccc2[nH]ccc2c1`, “activity change, negative = cytotoxic” value 12.8%. Against it:
- COc1cc(O)cc(O)c1 — lower, 5.27%
- CCN(CC)CCOC(=O)C(c1ccccc1)c1ccccc1 — lower, 1.6%
- NCC1CCC(C(=O)Oc2ccc(CCC(=O)O)cc2)CC1 (stereo not given) — higher, 13.3%
- O=c1[nH]c(=O)n([C@H]2C[C@H](O)[C@@H](CO)O2)cc1I — lower, -2.21%
- COc1ccc(-c2cc(=O)c3c(O)cc(O[C@@H]4O[C@H](CO[C@@H]5O[C@@H](C)[C@H](O)[C@@H](O)[C@H]5O)[C@@H](O)[C@H](O)[C@H]4O)cc3o2)cc1O — lower, 10.3%
- Cn1c(=O)c2c(ncn2CCO)n(C)c1=O — lower, -12.6%
- C[C@]1(Cn2ccnn2)[C@H](C(=O)O)N2C(=O)C[C@H]2S1(=O)=O — higher, 14.2%
- Nc1ccc(S(=O)(=O)c2ccc(N)cc2)cc1 — lower, 8.62%
- O[C@@H]1CO[C@H]2[C@@H]1OC[C@@H]2O — lower, 1.4%
- CN1C(C)(C)CCCC1(C)C — lower, -3.07%
- CC(=O)N(CC(O)CN(C(C)=O)c1c(I)c(C(=O)NCC(O)CO)c(I)c(C(=O)NCC(O)CO)c1I)c1c(I)c(C(=O)NCC(O)CO)c(I)c(C(=O)NCC(O)CO)c1I (stereo not given) — higher, 15.9%
- NC(=O)NS(=O)(=O)c1ccc(N)cc1 — higher, 16.8%
- Cc1c(C)c2c(c(C)c1OC(=O)c1cccnc1)CC[C@@](C)(CCC[C@H](C)CCC[C@H](C)CCCC(C)C)O2 — lower, 3.43%
- O=C1C(c2[nH]c3ccccc3c2O)=Nc2ccccc21 — lower, -1.58%
- Nc1ccc(C(=O)Oc2ccccc2)c(O)c1 — lower, 0.589%
- O=C(O)[C@@H]1[C@H]2C[C@H]3c4[nH]c5ccccc5c4CCN3C[C@@H]2CC[C@@H]1O — lower, 4.72%
- CC(=O)NCc1c(I)c(NC(C)=O)c(I)c(C(=O)O)c1I — higher, 16.5%
- NS(=O)(=O)c1cc2c(cc1C(F)(F)F)NCNS2(=O)=O — lower, -5.92%
- CC(C)(C)C(=O)OCOC(=O)[C@@H]1N2C(=O)[C@@H](NC(=O)[C@H](N)c3ccccc3)[C@H]2SC1(C)C — higher, 13.6%
- CCCCCC(C)N (stereo not given) — lower, 9.11%
- C[C@H]1COc2c(C3(N)CC3)c(F)cc3c(=O)c(C(=O)O)cn1c23 — lower, 10%
- CC1(c2ccccc2)OC(C(=O)O)=CC1=O (stereo not given) — lower, 9.22%
- CC1CCN(CCCC(=O)c2ccc(F)cc2)CC1 — lower, -4.78%
- O=c1[nH]cnc2nc[nH]c12 — higher, 19.8%
- CC(=O)OC[C@H]1O[C@@](COC(C)=O)(O[C@H]2O[C@H](COC(C)=O)[C@@H](OC(C)=O)[C@H](OC(C)=O)[C@H]2OC(C)=O)[C@@H](OC(C)=O)[C@@H]1OC(C)=O — lower, 5.86%
- Cc1cc(C)c(NC(=O)CN(CC(=O)O)CC(=O)O)c(C)c1Br — lower, 10.4%
- CN(C/C=C/C#CC(C)(C)C)Cc1cccc2ccccc12 — lower, -15.4%
- Cc1c(N(C)C)c(=O)n(-c2ccccc2)n1C — lower, 12.3%
- CC(C)=CCC/C(C)=C/CO — lower, 11.3%
- CCN(CC)CCc1nc(-c2ccccc2)no1 — lower, 12.4%
- O=c1[nH]c(=O)c2ccccc2o1 — lower, 9.1%
- C=CCOc1ccccc1OCC(O)CNC(C)C (stereo not given) — lower, 7.53%
- COCC(=O)Nc1c(I)c(C(=O)NCC(O)CO)c(I)c(C(=O)N(C)CC(O)CO)c1I (stereo not given) — lower, 1.9%
- CCCNC(C)(C)COC(=O)c1ccccc1 — lower, -3.1%
- CCOC(=O)[C@H](CCc1ccccc1)N[C@@H](C)C(=O)N1CCC[C@H]1C(=O)O — lower, 1.34%
- Cc1c(I)c(=O)n(-c2ccccc2)n1C — lower, 1.26%
- C/C=C/C(=O)N(CC)c1ccccc1C — lower, 9.25%
- CC1CC(OC(=O)c2ccccc2O)CC(C)(C)C1 (stereo not given) — lower, 3.06%

In the case of `NC(N)=NCCN1CCCCCCC1`, the activity change, negative = cytotoxic is reported as 3.85% [at 0.597 µM].
